Laboratory results taken from PubChem BioAssay AID1159580 (chemical genetic matrix, 2015).
Screen size: about 5,500 compounds; about 2,000 (36%) were called active. Not shown: some 18% with an inconclusive outcome. Cut-off read from the data, not from the text of the source: active = normalized growth mostly below about 0.91 (no sharp cut-off); inconclusive = no clear call, values can overlap the other calls; inactive = mostly above about 0.92. The list shows a part of the results.

Experiment: chemical genetic growth profiling, strain panel (AID 1159580);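 note: tested at 20 µM; growth read once vehicle control cultures reached saturation at 30 °C; 1 = growth at the plate median or of vehicle wells; lower values mean less growth of the strain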
Conditions: growth OD

Measured: normalized growth

Cc1cc(=O)oc2c(O)c(O)ccc12
inactive: S. cerevisiae deletion strains, locus YJR043C, strain POL32, stronger effect = lower value 1 | S. cerevisiae deletion strains, locus YJR066W, strain TOR1, stronger effect = lower value 0.94 | S. cerevisiae deletion strains, locus YJR075W, strain HOC1, stronger effect = lower value 1.02 | S. cerevisiae deletion strains, locus YKL009W, strain mrt4, stronger effect = lower value 0.979 | S. cerevisiae deletion strains, locus YKL068W, stronger effect = lower value 1 | S. cerevisiae deletion strains, locus YKL085W, strain MDH1 (second series), stronger effect = lower value 0.99 | S. cerevisiae deletion strains, locus YKL085W, strain MDH1, stronger effect = lower value 0.99 | S. cerevisiae deletion strains, locus YKL160W, strain elf1, stronger effect = lower value 0.992 | S. cerevisiae deletion strains, locus YKR001C, strain vps1, stronger effect = lower value 0.99 | S. cerevisiae deletion strains, locus YKR026C, strain gcn3, stronger effect = lower value 0.963 | S. cerevisiae deletion strains, locus YKR091W, strain srl3, stronger effect = lower value 0.974 | S. cerevisiae deletion strains, locus YLL001W, strain dnm1, stronger effect = lower value 0.956 | S. cerevisiae deletion strains, locus YLL026W, stronger effect = lower value 0.975 | S. cerevisiae deletion strains, locus YLL041C, strain sdh2, stronger effect = lower value 0.993 | S. cerevisiae deletion strains, locus YLR027C, strain aat2, stronger effect = lower value 0.968 | S. cerevisiae deletion strains, locus YLR039C, strain RIC1, stronger effect = lower value 0.953 | S. cerevisiae deletion strains, locus YLR058C, strain SHM2, stronger effect = lower value 1.02 | S. cerevisiae deletion strains, locus YLR102C, strain apc9, stronger effect = lower value 1.01 | S. cerevisiae deletion strains, locus YLR113W, strain HOG1, stronger effect = lower value 0.981 | S. cerevisiae deletion strains, locus YLR221C, strain rsa3, stronger effect = lower value 0.995 | S. cerevisiae deletion strains, locus YLR258W, strain gsy2, stronger effect = lower value 0.986 | S. cerevisiae deletion strains, locus YLR262C, strain YPT6 (second series), stronger effect = lower value 0.93 | S. cerevisiae deletion strains, locus YLR262C, strain YPT6, stronger effect = lower value 0.923 | S. cerevisiae deletion strains, locus YLR268W, strain sec22, stronger effect = lower value 0.992 | S. cerevisiae deletion strains, locus YLR320W, strain mms22, stronger effect = lower value 0.993 | S. cerevisiae deletion strains, locus YLR330W, strain CHS5, stronger effect = lower value 1.02 | S. cerevisiae deletion strains, locus YLR342W, strain FKS1 (second series), stronger effect = lower value 0.996 | S. cerevisiae deletion strains, locus YLR342W, strain FKS1, stronger effect = lower value 0.971 | S. cerevisiae deletion strains, locus YLR357W, strain rsc2, stronger effect = lower value 0.952 | S. cerevisiae deletion strains, locus YLR370C, strain arc18, stronger effect = lower value 0.958 | S. cerevisiae deletion strains, locus YLR371W, strain rom2, stronger effect = lower value 1 | S. cerevisiae deletion strains, locus YLR384C, strain iki3, stronger effect = lower value 0.954 | S. cerevisiae deletion strains, locus YLR418C, strain cdc73, stronger effect = lower value 1.03 | S. cerevisiae deletion strains, locus YML016C, strain PPZ1, stronger effect = lower value 1.01 | S. cerevisiae deletion strains, locus YML032C, strain rad52, stronger effect = lower value 0.997 | S. cerevisiae deletion strains, locus YML120C, strain ndi1, stronger effect = lower value 0.974 | S. cerevisiae deletion strains, locus YML124C, strain tub3, stronger effect = lower value 1 | S. cerevisiae deletion strains, locus YMR058W, strain fet3, stronger effect = lower value 0.964 | S. cerevisiae deletion strains, locus YMR078C, strain ctf18, stronger effect = lower value 0.976 | S. cerevisiae deletion strains, locus YMR125W, strain sto1, stronger effect = lower value 0.944 | S. cerevisiae deletion strains, locus YMR129W, stronger effect = lower value 0.976 | S. cerevisiae deletion strains, locus YMR205C, strain PFK2, stronger effect = lower value 0.96 | S. cerevisiae deletion strains, locus YMR223W, strain ubp8, stronger effect = lower value 1.02 | S. cerevisiae deletion strains, locus YMR231W, strain pep5, stronger effect = lower value 0.967 | S. cerevisiae deletion strains, locus YMR263W, strain SAP30, stronger effect = lower value 1 | S. cerevisiae deletion strains, locus YMR307W, strain GAS1, stronger effect = lower value 0.965 | S. cerevisiae deletion strains, locus YNL067W, strain RPL9B, stronger effect = lower value 1.01 | S. cerevisiae deletion strains, locus YNL071W, strain lat1, stronger effect = lower value 0.983 | S. cerevisiae deletion strains, locus YNL153C, strain GIM3, stronger effect = lower value 1 | S. cerevisiae deletion strains, locus YNL183C, strain NPR1, stronger effect = lower value 0.931 | S. cerevisiae deletion strains, locus YNL209W, strain ssb2, stronger effect = lower value 0.977 | S. cerevisiae deletion strains, locus YNL233W, strain BNI4, stronger effect = lower value 1.01 | S. cerevisiae deletion strains, locus YNL248C, strain rpa49, stronger effect = lower value 1.01 | S. cerevisiae deletion strains, locus YNL250W, strain rad50, stronger effect = lower value 0.991 | S. cerevisiae deletion strains, locus YNL271C, strain bni1, stronger effect = lower value 1.01 | S. cerevisiae deletion strains, locus YNL298W, strain CLA4, stronger effect = lower value 0.991 | S. cerevisiae deletion strains, locus YNL307C, strain MCK1, stronger effect = lower value 1.03 | S. cerevisiae deletion strains, locus YNL322C, strain KRE1 (second series), stronger effect = lower value 0.968 | S. cerevisiae deletion strains, locus YNR049C, strain mso1, stronger effect = lower value 0.959 | S. cerevisiae deletion strains, locus YNR052C, strain pop2, stronger effect = lower value 0.984 | S. cerevisiae deletion strains, locus YOL006C, strain TOP1, stronger effect = lower value 1.14 | S. cerevisiae deletion strains, locus YOL012C, strain htz1 0.856 | S. cerevisiae deletion strains, locus YOL147C, strain pex11, stronger effect = lower value 1.01 | S. cerevisiae deletion strains, locus YOR001W, strain rrp6, stronger effect = lower value 0.988 | S. cerevisiae deletion strains, locus YOR061W, strain CKA2, stronger effect = lower value 0.999 | S. cerevisiae deletion strains, locus YOR069W, strain VPS5, stronger effect = lower value 1.01 | S. cerevisiae deletion strains, locus YOR070C, strain gyp1, stronger effect = lower value 0.975 | S. cerevisiae deletion strains, locus YOR080W, strain dia2, stronger effect = lower value 0.984 | S. cerevisiae deletion strains, locus YOR083W, strain WHI5, stronger effect = lower value 1 | S. cerevisiae deletion strains, locus YOR106W, strain vam3, stronger effect = lower value 0.926 | S. cerevisiae deletion strains, locus YOR136W, strain idh2, stronger effect = lower value 1.01 | S. cerevisiae deletion strains, locus YOR144C, strain elg1, stronger effect = lower value 0.993 | S. cerevisiae deletion strains, locus YOR184W, strain ser1, stronger effect = lower value 1.01 | S. cerevisiae deletion strains, locus YOR231W, strain MKK1, stronger effect = lower value 0.983 | S. cerevisiae deletion strains, locus YOR265W, strain rbl2, stronger effect = lower value 0.991 | S. cerevisiae deletion strains, locus YOR270C, strain vph1, stronger effect = lower value 0.864 | S. cerevisiae deletion strains, locus YOR290C, strain snf2, stronger effect = lower value 0.962 | S. cerevisiae deletion strains, locus YOR316C, strain cot1, stronger effect = lower value 1 | S. cerevisiae deletion strains, locus YPL051W, strain arl3, stronger effect = lower value 0.995 | S. cerevisiae deletion strains, locus YPL078C, strain atp4, stronger effect = lower value 0.981 | S. cerevisiae deletion strains, locus YPL106C, strain sse1, stronger effect = lower value 0.906 | S. cerevisiae deletion strains, locus YPL240C, strain hsp82, stronger effect = lower value 0.999 | S. cerevisiae deletion strains, locus YPL256C, strain CLN2, stronger effect = lower value 0.971 | S. cerevisiae deletion strains, locus YPR119W, strain clb2, stronger effect = lower value 0.985 | S. cerevisiae deletion strains, locus YPR141C, strain kar3, stronger effect = lower value 1 | S. cerevisiae deletion strains, locus YPR163C, strain tif3, stronger effect = lower value 0.99 | S. cerevisiae deletion strains, locus YPR167C, strain met16, stronger effect = lower value 1.02 | S. cerevisiae deletion strains, strain wtn01, stronger effect = lower value 0.997 | S. cerevisiae strains, strain wild type, stronger effect = lower value 1
